In PubChem BioAssay AID1159580 (chemical genetic matrix, 2015):
Among all 5,500 compounds or so, about 2,000 (36%) were called active. Another 18% or so got no clear call; they are omitted. Some of the results follow. A number with no mark means an inactive call. Cut-off read from the data, not from the text of the source: active = normalized growth mostly below about 0.91 (no sharp cut-off); inconclusive = no clear call, values can overlap the other calls; inactive = mostly above about 0.92.

Test: chemical genetic growth profiling, strain panel (AID 1159580);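 note: tested at 20 µM; growth read once vehicle control cultures reached saturation at 30 °C; 1 = growth at the plate median or of vehicle wells; lower values mean less growth of the strain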
Conditions: growth OD

SMILES: CC1=C2C(=CO[C@H](C)[C@H]2C)C(=O)C(C(=O)O)=C1O
- normalized growth (S. cerevisiae deletion strains, locus YJR066W, strain TOR1, active compounds read low): 0.799 (active)
- normalized growth (S. cerevisiae deletion strains, locus YKL009W, strain mrt4, active compounds read low): 0.936
- normalized growth (S. cerevisiae deletion strains, locus YKL068W, active compounds read low): 0.972
- normalized growth (S. cerevisiae deletion strains, locus YKL085W, strain MDH1 (second series), active compounds read low): 0.943
- normalized growth (S. cerevisiae deletion strains, locus YKL085W, strain MDH1, active compounds read low): 0.943
- normalized growth (S. cerevisiae deletion strains, locus YKL160W, strain elf1, active compounds read low): 0.95
- normalized growth (S. cerevisiae deletion strains, locus YKL190W, strain CNB1, active compounds read low): 0.979
- normalized growth (S. cerevisiae deletion strains, locus YKR001C, strain vps1, active compounds read low): 1
- normalized growth (S. cerevisiae deletion strains, locus YKR026C, strain gcn3, active compounds read low): 0.979
- normalized growth (S. cerevisiae deletion strains, locus YKR091W, strain srl3, active compounds read low): 0.986
- normalized growth (S. cerevisiae deletion strains, locus YLL001W, strain dnm1, active compounds read low): 1
- normalized growth (S. cerevisiae deletion strains, locus YLL026W, active compounds read low): 0.976
- normalized growth (S. cerevisiae deletion strains, locus YLL041C, strain sdh2, active compounds read low): 0.98
- normalized growth (S. cerevisiae deletion strains, locus YLR027C, strain aat2, active compounds read low): 0.981
- normalized growth (S. cerevisiae deletion strains, locus YLR039C, strain RIC1, active compounds read low): 0.92
- normalized growth (S. cerevisiae deletion strains, locus YLR058C, strain SHM2, active compounds read low): 0.985
- normalized growth (S. cerevisiae deletion strains, locus YLR102C, strain apc9, active compounds read low): 0.979
- normalized growth (S. cerevisiae deletion strains, locus YLR113W, strain HOG1, active compounds read low): 0.709 (active)
- normalized growth (S. cerevisiae deletion strains, locus YLR221C, strain rsa3, active compounds read low): 0.971
- normalized growth (S. cerevisiae deletion strains, locus YLR258W, strain gsy2, active compounds read low): 0.96
- normalized growth (S. cerevisiae deletion strains, locus YLR262C, strain YPT6 (second series), active compounds read low): 0.891
- normalized growth (S. cerevisiae deletion strains, locus YLR262C, strain YPT6, active compounds read low): 0.918
- normalized growth (S. cerevisiae deletion strains, locus YLR268W, strain sec22, active compounds read low): 0.974
- normalized growth (S. cerevisiae deletion strains, locus YLR320W, strain mms22, active compounds read low): 0.94
- normalized growth (S. cerevisiae deletion strains, locus YLR330W, strain CHS5, active compounds read low): 0.98
- normalized growth (S. cerevisiae deletion strains, locus YLR342W, strain FKS1 (second series), active compounds read low): 0.931
- normalized growth (S. cerevisiae deletion strains, locus YLR342W, strain FKS1, active compounds read low): 0.954
- normalized growth (S. cerevisiae deletion strains, locus YLR357W, strain rsc2, active compounds read low): 1.01
- normalized growth (S. cerevisiae deletion strains, locus YLR370C, strain arc18, active compounds read low): 0.972
- normalized growth (S. cerevisiae deletion strains, locus YLR371W, strain rom2, active compounds read low): 1.01
- normalized growth (S. cerevisiae deletion strains, locus YLR384C, strain iki3, active compounds read low): 0.979
- normalized growth (S. cerevisiae deletion strains, locus YLR418C, strain cdc73, active compounds read low): 0.95
- normalized growth (S. cerevisiae deletion strains, locus YML016C, strain PPZ1, active compounds read low): 0.976
- normalized growth (S. cerevisiae deletion strains, locus YML032C, strain rad52, active compounds read low): 0.984
- normalized growth (S. cerevisiae deletion strains, locus YML120C, strain ndi1, active compounds read low): 0.975
- normalized growth (S. cerevisiae deletion strains, locus YML124C, strain tub3, active compounds read low): 0.964
- normalized growth (S. cerevisiae deletion strains, locus YMR058W, strain fet3, active compounds read low): 1
- normalized growth (S. cerevisiae deletion strains, locus YMR078C, strain ctf18, active compounds read low): 0.984
- normalized growth (S. cerevisiae deletion strains, locus YMR125W, strain sto1, active compounds read low): 0.996
- normalized growth (S. cerevisiae deletion strains, locus YMR129W, active compounds read low): 0.973
- normalized growth (S. cerevisiae deletion strains, locus YMR205C, strain PFK2, active compounds read low): 0.937
- normalized growth (S. cerevisiae deletion strains, locus YMR223W, strain ubp8, active compounds read low): 0.997
- normalized growth (S. cerevisiae deletion strains, locus YMR231W, strain pep5, active compounds read low): 0.981
- normalized growth (S. cerevisiae deletion strains, locus YMR307W, strain GAS1, active compounds read low): 0.85
- normalized growth (S. cerevisiae deletion strains, locus YNL067W, strain RPL9B, active compounds read low): 0.997
- normalized growth (S. cerevisiae deletion strains, locus YNL071W, strain lat1, active compounds read low): 0.981
- normalized growth (S. cerevisiae deletion strains, locus YNL128W, strain TEP1, active compounds read low): 1.01
- normalized growth (S. cerevisiae deletion strains, locus YNL153C, strain GIM3, active compounds read low): 0.988
- normalized growth (S. cerevisiae deletion strains, locus YNL183C, strain NPR1, active compounds read low): 0.82 (active)
- normalized growth (S. cerevisiae deletion strains, locus YNL209W, strain ssb2, active compounds read low): 0.977
- normalized growth (S. cerevisiae deletion strains, locus YNL233W, strain BNI4, active compounds read low): 1
- normalized growth (S. cerevisiae deletion strains, locus YNL248C, strain rpa49, active compounds read low): 1.01
- normalized growth (S. cerevisiae deletion strains, locus YNL250W, strain rad50, active compounds read low): 0.979
- normalized growth (S. cerevisiae deletion strains, locus YNL271C, strain bni1, active compounds read low): 0.978
- normalized growth (S. cerevisiae deletion strains, locus YNL298W, strain CLA4, active compounds read low): 0.956
- normalized growth (S. cerevisiae deletion strains, locus YNL307C, strain MCK1, active compounds read low): 0.985
- normalized growth (S. cerevisiae deletion strains, locus YNL322C, strain KRE1 (second series), active compounds read low): 0.965
- normalized growth (S. cerevisiae deletion strains, locus YNL322C, strain KRE1, active compounds read low): 0.968
- normalized growth (S. cerevisiae deletion strains, locus YNR049C, strain mso1, active compounds read low): 0.988
- normalized growth (S. cerevisiae deletion strains, locus YNR052C, strain pop2, active compounds read low): 0.997
- normalized growth (S. cerevisiae deletion strains, locus YOL012C, strain htz1): 1.44
- normalized growth (S. cerevisiae deletion strains, locus YOL147C, strain pex11, active compounds read low): 0.977
- normalized growth (S. cerevisiae deletion strains, locus YOR001W, strain rrp6, active compounds read low): 0.972
- normalized growth (S. cerevisiae deletion strains, locus YOR061W, strain CKA2, active compounds read low): 0.983
- normalized growth (S. cerevisiae deletion strains, locus YOR069W, strain VPS5, active compounds read low): 0.973
- normalized growth (S. cerevisiae deletion strains, locus YOR070C, strain gyp1, active compounds read low): 0.974
- normalized growth (S. cerevisiae deletion strains, locus YOR080W, strain dia2, active compounds read low): 0.972
- normalized growth (S. cerevisiae deletion strains, locus YOR083W, strain WHI5, active compounds read low): 1
- normalized growth (S. cerevisiae deletion strains, locus YOR106W, strain vam3, active compounds read low): 1
- normalized growth (S. cerevisiae deletion strains, locus YOR136W, strain idh2, active compounds read low): 0.985
- normalized growth (S. cerevisiae deletion strains, locus YOR144C, strain elg1, active compounds read low): 0.981
- normalized growth (S. cerevisiae deletion strains, locus YOR184W, strain ser1, active compounds read low): 0.989
- normalized growth (S. cerevisiae deletion strains, locus YOR231W, strain MKK1, active compounds read low): 0.809 (active)
- normalized growth (S. cerevisiae deletion strains, locus YOR265W, strain rbl2, active compounds read low): 0.967
- normalized growth (S. cerevisiae deletion strains, locus YOR270C, strain vph1, active compounds read low): 1
- normalized growth (S. cerevisiae deletion strains, locus YOR290C, strain snf2, active compounds read low): 0.969
- normalized growth (S. cerevisiae deletion strains, locus YOR316C, strain cot1, active compounds read low): 0.972
- normalized growth (S. cerevisiae deletion strains, locus YPL051W, strain arl3, active compounds read low): 0.967
- normalized growth (S. cerevisiae deletion strains, locus YPL078C, strain atp4, active compounds read low): 0.993
- normalized growth (S. cerevisiae deletion strains, locus YPL106C, strain sse1, active compounds read low): 0.933
- normalized growth (S. cerevisiae deletion strains, locus YPL240C, strain hsp82, active compounds read low): 0.978
- normalized growth (S. cerevisiae deletion strains, locus YPL241C, strain CIN2, active compounds read low): 0.971
- normalized growth (S. cerevisiae deletion strains, locus YPL256C, strain CLN2, active compounds read low): 0.838
- normalized growth (S. cerevisiae deletion strains, locus YPR119W, strain clb2, active compounds read low): 0.965
- normalized growth (S. cerevisiae deletion strains, locus YPR141C, strain kar3, active compounds read low): 0.957
- normalized growth (S. cerevisiae deletion strains, locus YPR163C, strain tif3, active compounds read low): 1.01
- normalized growth (S. cerevisiae deletion strains, locus YPR167C, strain met16, active compounds read low): 0.987
- normalized growth (S. cerevisiae deletion strains, strain wtn01, active compounds read low): 0.956
- normalized growth (S. cerevisiae strains, strain wild type, active compounds read low): 0.974
